# Compound activity deposited in PubChem BioAssay by Broad Institute.
# Tgondii IFNg = T. gondii growth inhibition under IFN-gamma. AID 1259416. activity change, negative = inhibition, % (concentration not given with the values). Toxoplasma gondii growth in IFN-gamma-treated host cells; hits give low values. 3.8% of 69,000 active; in the data active = activity change below about -70%, passing the limit was not always enough;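 also: host cells are HeLa cells infected with Toxoplasma gondii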
# Hits are given with their value; n = inactive; ! = not confirmed by another sample. Only a selection was taken, and hits are over-represented in it overall.
SMILES,Tgondii IFNg
CN(C)CC1CCC2(COCCN(C(=O)Cc3ccc(F)cc3)C2)O1 (centres undefined),n
COc1ccc2oc(=O)c(C(=O)Nc3c(C)n(C)n(-c4ccccc4)c3=O)cc2c1,n
COc1ccc(CNc2nc(-c3nnc(-c4ccccc4)o3)nc3ccccc23)cc1,n
COc1ccc(-c2cc3c(=O)n(Cc4nc(-c5ccc(OC)cc5)oc4C)ccn3n2)cc1,n
O=C(CN1CCCCC1)Nc1nc(-c2ccccc2)cs1,n
CN(Cc1cnccn1)C(=O)c1ccc(CSc2ncccn2)o1,n
O=C1c2ccc3c4c(ccc(c24)C(=O)N1c1ccccn1)C(=O)N(c1ccccn1)C3=O,-89.8
CC(c1ccccc1)n1nnnc1N1CCC2(CCCO2)CC1 (centres undefined),n
CS(=O)(=O)N1CCOC(Cn2cnc3sc4c(c3c2=O)CCNC4)C1 (centres undefined),n
CO[C@H]1C=CO[C@@]2(C)Oc3c(C)c(O)c4c(O)c(c5c(c4c3C2=O)NC2(CCN(CC(C)C)CC2)N=5)=NC(=O)/C(C)=C\C=C/[C@H](C)[C@H](O)[C@@H](C)[C@@H](O)[C@@H](C)[C@H](OC(C)=O)[C@@H]1C,n
CN1CCC(N(CCc2ccccc2)C(=O)c2cnc(N3CCCCC3)nc2)CC1,-89.6
O=C(Nc1csc(-c2ccc(Cl)cc2)c1)c1cccnc1Oc1ccc(Cl)cc1,n
O=C(Cc1ccc2c(c1)CCC2)NCCN1CCC(O)(c2ccc(F)cc2)CC1,-75.8
CC[C@@H](C(=O)O)C1CC[C@H](C)C([C@@H](C)[C@H](O)[C@H](C)C(=O)[C@H](CC)C2O[C@]3(C=C[C@@H](O)[C@]4(CC[C@@](C)(C5CC[C@](O)(CC)[C@H](C)O5)O4)O3)[C@H](C)C[C@@H]2C)O1 (some centres undefined),-79!
Cc1ncoc1C(=O)N1CCC(c2n[nH]c(=O)n2Cc2ccccc2)CC1,n
CCN(CC)c1ccc(NC(=S)NC(=O)c2ccc(OC)cc2)cc1,n
CCOc1ccc(CNC(=O)c2nc(Nc3ccccc3)c3ccccc3n2)cc1,n
Cc1nc(OCC(=O)Nc2ccc(Cl)c(C(F)(F)F)c2)c2ccccc2n1,n
c1ccc(-c2cc3ncnc(N4CCSCC4)c3s2)cc1,-98.7
CC(C)(C)NC[C@H](O)COc1ccccc1C1CCCC1,n
Cc1ccc(CNC(=O)c2nc(Nc3cccc(C)c3)c3ccccc3n2)cc1,-79.3
CCS(=O)(=O)c1ccc(O)c(NC(=O)Nc2ccc(C)c(Cl)c2)c1,n
Nc1ccc(-c2ccc(F)cc2Cl)cn1,n
COc1cc2c(cc1CN1CCC3(CCc4ccccc4C(=O)N3)C1)OCCO2 (centres undefined),n
Cn1cc(C(CNC(=O)Nc2ccccc2Cl)c2cccnc2)c2ccccc21 (centres undefined),n
SMILES,Tgondii IFNg
O=C(Nc1ccc(-c2nc(-c3ccccc3)co2)cc1)c1cccs1,n
CCc1ccc(NC(=O)Cn2c(=O)cc(-c3nc(C)no3)c3ccccc32)cc1,n
CCc1nccc(-c2c(-c3ccccc3)ncn2CCN2CCOCC2)n1,-80.1
COC(=O)Nc1nc2ccc(S(=O)c3ccccc3)cc2[nH]1 (centres undefined),-75!
O=C(CCC1CCCC1)N1CCc2c([nH]c3ccccc23)C1c1ccc(Cl)cc1 (centres undefined),-106
O=C(Cn1c(=O)cc(C(=O)N2CCc3ccccc3C2)c2ccccc21)NCc1ccccc1,n
CC(=O)O[C@]1(C(C)=O)CC[C@H]2[C@@H]3C=C(C)C4=CC(=O)CC[C@@H]4[C@H]3CC[C@@]21C,n
CCN1C(=O)CCc2cc(NC(=O)Cc3ccc(Cl)cc3)ccc21,n
Cc1nn(Cc2nnc(SCc3c(F)cccc3Cl)n2C)c(C)c1Br,n
CCNC(=O)c1ccc(N2CC[C@@](C)(O)[C@@H](Cc3ccccc3)C2)nc1,n
COc1ncc(-c2cc(NCCN(C)C)nc3[nH]ccc23)c(OC)n1,n
CN1CCO[C@H]2CCN(C(=O)c3cn(C)cn3)C[C@H]21,n
Cc1ncsc1CCn1cnc(-c2ccccc2)c1-c1ccc(CO)o1,n
CCOC(=O)c1c(NC(=O)c2c(C)nn(-c3ccccc3)c2Cl)sc(C)c1C,n
CCn1c(C(C)C)nc2cc(NC(=O)c3cccc(Cn4cncn4)c3)ccc21,n
CN(C)CCNC(=O)[C@H]1CC2CN(Cc3nccs3)CC2N1C (some centres undefined),n
O=C(NCc1noc(Cc2ccccc2)n1)c1cccc2ccnn12,n
Cc1nc(-c2ccc(F)cc2)sc1CCNC(=O)c1ccccc1Cl,-72
CCOC(=O)c1oc2ccccc2c1NC(C)=O,n
